Measured values published in PubChem BioAssay AID1159580 (chemical genetic matrix, 2015).
About 2,000 (36%) of roughly 5,500 compounds were called active. Inconclusive results (about 18%) are left out. Cut-off read from the data, not from the text of the source: active = normalized growth mostly below about 0.91 (no sharp cut-off); inconclusive = no clear call, values can overlap the other calls; inactive = mostly above about 0.92. The list shows a part of the results.

Test: chemical genetic growth profiling, strain panel (AID 1159580);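 note: tested at 20 µM; growth read once vehicle control cultures reached saturation at 30 °C; 1 = growth at the plate median or of vehicle wells; lower values mean less growth of the strain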
Conditions: growth OD

Measured: normalized growth

C=CCc1ccc(O)c(OC)c1
active: S. cerevisiae deletion strains, locus YKL068W, hits give low values 0.923 | S. cerevisiae deletion strains, locus YKL085W, strain MDH1 (second series), hits give low values 0.894 | S. cerevisiae deletion strains, locus YKL085W, strain MDH1, hits give low values 0.894 | S. cerevisiae deletion strains, locus YKR001C, strain vps1, hits give low values 0.813 | S. cerevisiae deletion strains, locus YLR039C, strain RIC1, hits give low values 0.605 | S. cerevisiae deletion strains, locus YLR330W, strain CHS5, hits give low values 0.885 | S. cerevisiae deletion strains, locus YLR371W, strain rom2, hits give low values 0.692 | S. cerevisiae deletion strains, locus YLR418C, strain cdc73, hits give low values 0.799 | S. cerevisiae deletion strains, locus YML016C, strain PPZ1, hits give low values 0.91 | S. cerevisiae deletion strains, locus YML124C, strain tub3, hits give low values 0.917 | S. cerevisiae deletion strains, locus YPR119W, strain clb2, hits give low values 0.916 | S. cerevisiae deletion strains, locus YPR141C, strain kar3, hits give low values 0.879
inactive: S. cerevisiae deletion strains, locus YJL187C, strain SWE1, hits give low values 0.999 | S. cerevisiae deletion strains, locus YJR043C, strain POL32, hits give low values 0.913 | S. cerevisiae deletion strains, locus YJR066W, strain TOR1, hits give low values 0.973 | S. cerevisiae deletion strains, locus YJR075W, strain HOC1, hits give low values 0.885 | S. cerevisiae deletion strains, locus YKL009W, strain mrt4, hits give low values 0.998 | S. cerevisiae deletion strains, locus YKL160W, strain elf1, hits give low values 1.02 | S. cerevisiae deletion strains, locus YKR026C, strain gcn3, hits give low values 0.989 | S. cerevisiae deletion strains, locus YKR091W, strain srl3, hits give low values 0.992 | S. cerevisiae deletion strains, locus YLL001W, strain dnm1, hits give low values 1.02 | S. cerevisiae deletion strains, locus YLL026W, hits give low values 0.989 | S. cerevisiae deletion strains, locus YLL041C, strain sdh2, hits give low values 0.989 | S. cerevisiae deletion strains, locus YLR027C, strain aat2, hits give low values 0.99 | S. cerevisiae deletion strains, locus YLR058C, strain SHM2, hits give low values 0.949 | S. cerevisiae deletion strains, locus YLR102C, strain apc9, hits give low values 0.95 | S. cerevisiae deletion strains, locus YLR113W, strain HOG1, hits give low values 0.962 | S. cerevisiae deletion strains, locus YLR221C, strain rsa3, hits give low values 1.01 | S. cerevisiae deletion strains, locus YLR258W, strain gsy2, hits give low values 1.01 | S. cerevisiae deletion strains, locus YLR262C, strain YPT6 (second series), hits give low values 0.998 | S. cerevisiae deletion strains, locus YLR262C, strain YPT6, hits give low values 0.674 | S. cerevisiae deletion strains, locus YLR268W, strain sec22, hits give low values 1.01 | S. cerevisiae deletion strains, locus YLR320W, strain mms22, hits give low values 0.996 | S. cerevisiae deletion strains, locus YLR342W, strain FKS1 (second series), hits give low values 0.888 | S. cerevisiae deletion strains, locus YLR342W, strain FKS1, hits give low values 0.999 | S. cerevisiae deletion strains, locus YLR357W, strain rsc2, hits give low values 0.992 | S. cerevisiae deletion strains, locus YLR370C, strain arc18, hits give low values 0.997 | S. cerevisiae deletion strains, locus YLR384C, strain iki3, hits give low values 0.991 | S. cerevisiae deletion strains, locus YML032C, strain rad52, hits give low values 0.93 | S. cerevisiae deletion strains, locus YML120C, strain ndi1, hits give low values 1.03 | S. cerevisiae deletion strains, locus YMR058W, strain fet3, hits give low values 1 | S. cerevisiae deletion strains, locus YMR078C, strain ctf18, hits give low values 0.917 | S. cerevisiae deletion strains, locus YMR125W, strain sto1, hits give low values 0.965 | S. cerevisiae deletion strains, locus YMR129W, hits give low values 0.984 | S. cerevisiae deletion strains, locus YMR205C, strain PFK2, hits give low values 0.995 | S. cerevisiae deletion strains, locus YMR223W, strain ubp8, hits give low values 0.936 | S. cerevisiae deletion strains, locus YMR231W, strain pep5, hits give low values 0.983 | S. cerevisiae deletion strains, locus YMR307W, strain GAS1, hits give low values 1 | S. cerevisiae deletion strains, locus YNL067W, strain RPL9B, hits give low values 0.97 | S. cerevisiae deletion strains, locus YNL071W, strain lat1, hits give low values 0.959 | S. cerevisiae deletion strains, locus YNL153C, strain GIM3, hits give low values 0.991 | S. cerevisiae deletion strains, locus YNL183C, strain NPR1, hits give low values 0.928 | S. cerevisiae deletion strains, locus YNL209W, strain ssb2, hits give low values 0.999 | S. cerevisiae deletion strains, locus YNL233W, strain BNI4, hits give low values 0.901 | S. cerevisiae deletion strains, locus YNL248C, strain rpa49, hits give low values 1 | S. cerevisiae deletion strains, locus YNL250W, strain rad50, hits give low values 0.924 | S. cerevisiae deletion strains, locus YNL271C, strain bni1, hits give low values 0.931 | S. cerevisiae deletion strains, locus YNL298W, strain CLA4, hits give low values 0.995 | S. cerevisiae deletion strains, locus YNL307C, strain MCK1, hits give low values 0.932 | S. cerevisiae deletion strains, locus YNL322C, strain KRE1 (second series), hits give low values 0.993 | S. cerevisiae deletion strains, locus YNR049C, strain mso1, hits give low values 0.988 | S. cerevisiae deletion strains, locus YNR052C, strain pop2, hits give low values 1.01 | S. cerevisiae deletion strains, locus YOL012C, strain htz1 0.778 | S. cerevisiae deletion strains, locus YOL147C, strain pex11, hits give low values 0.939 | S. cerevisiae deletion strains, locus YOR001W, strain rrp6, hits give low values 1.01 | S. cerevisiae deletion strains, locus YOR061W, strain CKA2, hits give low values 0.948 | S. cerevisiae deletion strains, locus YOR069W, strain VPS5, hits give low values 0.948 | S. cerevisiae deletion strains, locus YOR070C, strain gyp1, hits give low values 0.996 | S. cerevisiae deletion strains, locus YOR080W, strain dia2, hits give low values 0.989 | S. cerevisiae deletion strains, locus YOR083W, strain WHI5, hits give low values 1.04 | S. cerevisiae deletion strains, locus YOR106W, strain vam3, hits give low values 1.04 | S. cerevisiae deletion strains, locus YOR136W, strain idh2, hits give low values 0.992 | S. cerevisiae deletion strains, locus YOR144C, strain elg1, hits give low values 0.937 | S. cerevisiae deletion strains, locus YOR184W, strain ser1, hits give low values 0.973 | S. cerevisiae deletion strains, locus YOR231W, strain MKK1, hits give low values 0.982 | S. cerevisiae deletion strains, locus YOR265W, strain rbl2, hits give low values 0.999 | S. cerevisiae deletion strains, locus YOR270C, strain vph1, hits give low values 0.964 | S. cerevisiae deletion strains, locus YOR290C, strain snf2, hits give low values 0.986 | S. cerevisiae deletion strains, locus YOR316C, strain cot1, hits give low values 0.939 | S. cerevisiae deletion strains, locus YPL051W, strain arl3, hits give low values 1.02 | S. cerevisiae deletion strains, locus YPL078C, strain atp4, hits give low values 1.01 | S. cerevisiae deletion strains, locus YPL106C, strain sse1, hits give low values 0.948 | S. cerevisiae deletion strains, locus YPL240C, strain hsp82, hits give low values 0.993 | S. cerevisiae deletion strains, locus YPL256C, strain CLN2, hits give low values 0.973 | S. cerevisiae deletion strains, locus YPR163C, strain tif3, hits give low values 0.969 | S. cerevisiae deletion strains, locus YPR167C, strain met16, hits give low values 0.947 | S. cerevisiae deletion strains, strain wtn01, hits give low values 0.988 | S. cerevisiae strains, strain wild type, hits give low values 0.95
